The results in this text go back to PubChem BioAssay (EPA / NIEHS).

Assay [1] addresses Cellular tumor antigen p53 (Homo sapiens) (UniProt P04637). The assay is described as follows: TOX21_p53_BLA_p2_ratio: Tox21 HCT-116 p53 Agonism Beta-lactamase Assay, Ratio, Phase 2 (AID 2283592). An outline of the steps: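 Read-out is the blue/green (460/530 nm, 405 nm excitation) ratio after 2 h CCF4-AM loading, fitted as gain versus DMSO. Compounds, pinned at 217-fold dilution from DMSO stocks, stayed 16 h on HCT-116 beta-lactamase reporter cells seeded 5 h earlier.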

A short description of assay [2]: TOX21_p53_BLA_p3_viability: Viability Assessment in the Tox21 HCT-116 p53 Agonism Beta-lactamase Assay, Phase 3 (AID 2283593).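 Further: cells exposed to compound for 16 h before reading.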 An outline of the steps:
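HCT116 cells, 4000/well, dosed 5 h after plating by pin transfer (217-fold dilution from DMSO stock) and incubated 16 h at 37C, 5% CO2. Viability read as ATP luminescence with CellTiter-Glo after 30 min at room temperature.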

Assay [3] concerns the target Cellular tumor antigen p53 (Homo sapiens) (UniProt P04637). The assay is described as follows: TOX21_p53_BLA_p3_ratio: Tox21 HCT-116 p53 Agonism Beta-lactamase Assay, Ratio, Phase 3 (AID 2283596). In short, it runs like this: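 Cells were seeded at 4000/well, rested 5 h at 37C, then dosed with DMSO compound solutions (217-fold dilution) for 16 h. CCF4-AM substrate was loaded for 2 h at room temperature, and the 460/530 nm emission ratio was fitted for gain of signal versus DMSO.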

Assay [4] is described as follows: TOX21_p53_BLA_p4_viability: Viability Assessment in the Tox21 HCT-116 p53 Agonism Beta-lactamase Assay, Phase 4 (AID 2283597).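 Further: hits lower the luminescence signal meaning cytotoxicity.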 An outline of the steps: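 Cytotoxicity as reduced cellular ATP (CellTiter-Glo luminescence, 30 min room temperature), measured in the same wells following the CCF4 FRET p53 reading. Human HCT-116 cells received compounds in DMSO (217-fold dilution) for 16 h.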

The target of assay [5] is Cellular tumor antigen p53 (Homo sapiens) (UniProt P04637). Kind of assay: TOX21_p53_BLA_p5_ratio: Tox21 HCT-116 p53 Agonism Beta-lactamase Assay, Ratio, Phase 5 (AID 2283599). In short, it runs like this:
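HCT-116 p53-bla cells (4000/well) plated 5 h, dosed with compound (217-fold DMSO dilution) for 16 h at 37 C; CCF4-AM substrate 2 h at room temperature. Activity is the 460/530 nm emission ratio (405 nm excitation), fitted in gain-of-signal direction versus DMSO.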

A short description of assay [6]: TOX21_p53_BLA_p5_viability: Viability Assessment in the Tox21 HCT-116 p53 Agonism Beta-lactamase Assay, Phase 5 (AID 2283600). An outline of the steps: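 Viability came from CellTiter-Glo ATP luminescence, read after 30 min at room temperature. Before this, HCT-116 p53-bla cells (4000/well) had 16 hours of compound exposure at 37C, with DMSO stocks diluted 217-fold on transfer.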

The target in assay [7] is Cellular tumor antigen p53 (Homo sapiens) (UniProt P04637). Kind of assay: TOX21_p53_BLA_p4_ratio: Tox21 HCT-116 p53 Agonism Beta-lactamase Assay, Ratio, Phase 4 (AID 2283601). An outline of the steps: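 HCT-116 p53 beta-lactamase reporter cells (4000/well) preincubated 5 h, then compound (217-fold dilution of DMSO stock) for 16 h at 37C. CCF4-AM substrate added 2 h at room temperature; 460/530 nm emission ratio fitted upward versus DMSO.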
Cellular tumor antigen p53 (Homo sapiens), sequence (P04637 whole entry, looked up): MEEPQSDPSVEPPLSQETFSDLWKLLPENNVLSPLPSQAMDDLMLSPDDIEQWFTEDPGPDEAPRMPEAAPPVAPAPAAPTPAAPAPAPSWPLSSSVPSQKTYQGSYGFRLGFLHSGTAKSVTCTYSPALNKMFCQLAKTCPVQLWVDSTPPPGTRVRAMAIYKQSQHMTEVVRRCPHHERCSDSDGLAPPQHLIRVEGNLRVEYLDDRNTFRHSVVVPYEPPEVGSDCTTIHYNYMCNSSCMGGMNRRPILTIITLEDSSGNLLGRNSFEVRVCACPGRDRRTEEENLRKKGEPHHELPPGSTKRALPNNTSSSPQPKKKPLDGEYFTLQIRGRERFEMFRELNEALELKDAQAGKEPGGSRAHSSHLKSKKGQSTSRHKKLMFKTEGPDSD

Inconclusive results are not listed. The source made the active and inactive calls. How the source made its calls: active means hit-call score of the fitted dose curve at least 0.9, where 1 is the maximum; inconclusive means response in the unintended direction; inactive means score below 0.9.

`O=C(O)c1cc(O)c2c(c1)C(=O)c1cccc(O)c1C2=O`: the result in assay [1], in assay [2], in assay [3], in assay [4], in assay [5] and in assay [6] was inactive. Besides, in assay [7], the outcome was inactive.
For the compound `C[N+](C)(CCOc1ccccc1)Cc1cccs1`, the result in assay [1], in assay [2], in assay [3], in assay [4], in assay [5] and in assay [6] was inactive. In addition, in assay [7], the result was inactive.
On to `Cc1cn([C@H]2C[C@H](O)[C@@H](CO)O2)c(=O)[nH]c1=O`, for which the outcome in assay [1], in assay [2], in assay [3], in assay [4], in assay [5] and in assay [6] was inactive. In assay [7], the outcome was inactive.
As for `C=C1/C(=C\C=C2/CCC[C@]3(C)[C@@H]([C@H](C)OCCC(C)(C)O)CC[C@@H]23)C[C@@H](O)C[C@@H]1O`, the half-maximal activity concentration (AC50) was 12.7 µM (active) in assay [1], 14.3 µM (active) in assay [3], 13.5 µM (active) in assay [5] and 9.97 µM (active) in assay [7]. Besides, the outcome in assay [2], in assay [4] and in assay [6] was inactive.
As to `CCn1cc(C(=O)O)c(=O)c2cc(F)c(N3CCN(C)CC3)cc21`, the result in assay [1], in assay [2], in assay [3], in assay [4], in assay [5] and in assay [6] was inactive. The outcome in assay [7] was inactive.
Regarding `CC12CCC(CC1=O)C2(C)C` (stereo not drawn), the outcome in assay [1], in assay [2], in assay [3], in assay [4], in assay [5] and in assay [6] was inactive. Also, the outcome in assay [7] was inactive.
Take `N[C@H](CC(=O)O)C(=O)O`: the result in assay [1], in assay [2], in assay [3], in assay [4], in assay [5] and in assay [6] was inactive. Further, the outcome in assay [7] was inactive.
With `O=S1(=O)c2cccc3cccc(c23)N1CCCN1CCN(c2ccc(F)cc2)CC1`, the outcome in assay [1], in assay [2], in assay [3], in assay [5], in assay [6] and in assay [7] was inactive. Besides, in assay [4], the AC50 is 41.2 µM (active).
Consider `CC1(CN2CCC(n3c(=O)[nH]c4ccccc43)CC2)OCc2ccccc2-n2cccc21` (stereo not drawn), for which the result in assay [1], in assay [2], in assay [3], in assay [5], in assay [6] and in assay [7] was inactive. The AC50 in assay [4] was 33.3 µM (active).
For `NC(N)=NN=Cc1c(Cl)cccc1Cl`, the outcome in assay [1], in assay [2], in assay [3], in assay [4], in assay [5] and in assay [6] was inactive. Besides, the outcome in assay [7] was inactive.
As for `CCCCCCCCCCCl`, the outcome in assay [1], in assay [2], in assay [3], in assay [4], in assay [5] and in assay [6] was inactive. Moreover, in assay [7], the result was inactive.
Regarding `CCN(CC)CCSC(=O)C(c1ccccc1)c1ccccc1`, the result in assay [1], in assay [2], in assay [3], in assay [4], in assay [5] and in assay [6] was inactive. In addition, the result in assay [7] was inactive.
As for `CCCCOC(=O)c1ccc(N)cc1`, the result in assay [1], in assay [2], in assay [3], in assay [4], in assay [5] and in assay [6] was inactive. Moreover, the outcome in assay [7] was inactive.
With `CC(=O)O[C@H]1C(=O)[C@@]2(C)[C@H]([C@H](OC(=O)c3ccccc3)[C@]3(O)C[C@H](OC(=O)[C@H](O)[C@@H](NC(=O)c4ccccc4)c4ccccc4)C(C)=C1C3(C)C)[C@]1(OC(C)=O)CO[C@@H]1C[C@@H]2O`, the AC50 was 0.179 µM (active) in assay [1], 0.00826 µM (active) in assay [3], 4.57 µM (active) in assay [5] and 0.00702 µM (active) in assay [7]. The outcome in assay [2], in assay [4] and in assay [6] was inactive.
For the compound `c1ccc2sc(SN3CCOCC3)nc2c1`, the outcome in assay [1], in assay [2], in assay [3], in assay [4], in assay [5] and in assay [6] was inactive. Moreover, the outcome in assay [7] was inactive.
Consider `COCC(O)CO` (stereo not drawn), for which the result in assay [1], in assay [2], in assay [3], in assay [4], in assay [5] and in assay [6] was inactive. Further, the outcome in assay [7] was inactive.
Take `C#C[C@]1(OC(C)=O)CC[C@H]2[C@@H]3CCC4=C/C(=N/O)CC[C@@H]4[C@H]3CC[C@@]21CC`: the half-maximal activity concentration (AC50) in assay [1] was 40.4 µM (active); in assay [2], 38.7 µM (active); in assay [3], 42.8 µM (active); in assay [4] it was 38.2 µM (active); in assay [5] it was 40.6 µM (active); in assay [6], 37.1 µM (active). The AC50 in assay [7] was 39.5 µM (active).
With `O=S(=O)(O)c1cc(I)c(O)c2ncccc12`, the outcome in assay [1], in assay [2], in assay [3], in assay [4], in assay [5] and in assay [6] was inactive. Moreover, the outcome in assay [7] was inactive.
On to `Cc1ccc2c(c1[N+](=O)[O-])C(=O)c1ccccc1C2=O`, for which the AC50 is 22.5 µM (active) in assay [1], 20.3 µM (active) in assay [5] and 25.7 µM (active) in assay [7]. For the same compound, the call in assay [2], in assay [3], in assay [4] and in assay [6] was inactive.
In the case of `C=C(C)C(=O)OCC(C)(C)COC(=O)C(=C)C`, the outcome in assay [1], in assay [2], in assay [3], in assay [4], in assay [5] and in assay [6] was inactive. The outcome in assay [7] was inactive.
On to `Nc1ccn([C@@H]2O[C@H](CO)[C@@H](O)C2(F)F)c(=O)n1`, for which the AC50 was 0.176 µM (active) in assay [1], 0.181 µM (active) in assay [3], 0.26 µM (active) in assay [5] and 0.188 µM (active) in assay [7]. Further, the result in assay [2], in assay [4] and in assay [6] was inactive.
For `O=C(O)O`, the outcome in assay [1], in assay [2], in assay [3], in assay [4], in assay [5] and in assay [6] was inactive. Besides, the outcome in assay [7] was inactive.
Turning to `Nc1cc(C(Cl)=C(Cl)Cl)c(S(N)(=O)=O)cc1S(N)(=O)=O`, the outcome in assay [1], in assay [2], in assay [3], in assay [4], in assay [5] and in assay [6] was inactive. The outcome in assay [7] was inactive.
With `N#CC(c1ccc(Cl)cc1)c1c(Cl)cc(-n2ncc(=O)[nH]c2=O)cc1Cl` (stereo not drawn), the concentration at half-maximal activity (AC50) was 19.6 µM (active) in assay [1]; 32.2 µM (active) in assay [2]; 20.3 µM (active) in assay [3]; 31.4 µM (active) in assay [4]; 22.1 µM (active) in assay [5]; 22.1 µM (active) in assay [7]. In addition, in assay [6], the compound was called inactive.

Usually AC50 stands for the midpoint of the concentration-response curve, whichever way the signal moves.
